Screens: PubChem, National Center for Advancing Translational Sciences (NCATS)
Sfp PPTase inh: qHTS Assay for Inhibitors of Bacillus subtilis Sfp phosphopantetheinyl transferase (PPTase); Potency, µM, hits mostly inhibitors; hit rate 3.5% among 310,000; AID 1490, 2009; Biochemical Sfp PPTase activity, qHTS; 4'-phosphopantetheinyl transferase ffp (Bacillus subtilis), Q9F4F7;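 note: the enzyme is Sfp with the accession as filed and its product quenches rhodamine fluorescence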
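Buffer: 50 mM Hepes-Na pH 7.6, 10 mM MgCl2, 0.01% Nonidet P-40, 0.01% BSA. Enzyme 15 nM, pre-exposed to compound 15 min; substrates then added and fluorescence change tracked over 30 min.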
HP1b binding inh: HTS for Inhibitors of HP1-beta Chromodomain Interactions with Methylated Histone Tails; Chromobox protein homolog 1 (Homo sapiens), P83916; AlphaScreen HP1-beta / biotin-H3K9me3 peptide binding; Potency, µM (titrated, usually from 114 µM), most hits filed as inhibitors; hit rate 0.56% among 390,000; AID 540317, 2011; note: nearly all actives have a fitted effect of over 70% in size
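Compound inhibition of the preformed complex between 50 nM HP1-beta and 50 nM biotinylated H3K9me3 peptide was read by AlphaScreen. Buffer was PBS pH 7.4 with 0.01% Tween-20. Incubations ran 30 min at room temperature, with 10 ug/mL donor/acceptor beads.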
BAZ2B inh: qHTS Assay for Inhibitors of BAZ2B; AlphaScreen BAZ2B-H3K14Ac peptide displacement; Potency, µM (titrated, usually from 114 µM), actives largely listed as inhibitors; hit rate 4.4% among 360,000; note: nearly all actives have a fitted effect of over 60% in size
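In this displacement format the biotinylated H3(5-23) peptide acetylated at Lys14 serves as ligand at 50 nM, with BAZ2B at 50 nM in PBS pH 7.4 containing 0.01% Tween-20. Donor and acceptor beads are 10 ug/mL final.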
G9a block: qHTS Assay for Inhibitors of Histone Lysine Methyltransferase G9a. Histone-lysine N-methyltransferase EHMT2 (Homo sapiens), Q96KQ7. G9a H3K9 monomethylation, AlphaScreen, 2 h. Potency, µM (series often up to 102 µM), most hits filed as inhibitors. hit rate 8.8% among 350,000. AID 504332, 2011; note: nearly all actives have a fitted effect of over 75% in size
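Readings reflect AlphaScreen signal from monomethyl-H3K9 antibody detection. HMT at 20 nM; substrate b-H3K9 500 nM; cofactor SAM 20 uM; 2 h RT reaction; compounds tested as titrations in qHTS with 15 min preincubation.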
PLK1 PBD block: qHTS for Inhibitors of PLK1-PDB (polo-like kinase 1 - polo-box domain): Primary Screen; Serine/threonine-protein kinase PLK1 (Homo sapiens), P53350; hit rate 2.8% among 360,000; Potency, µM, actives largely listed as inhibitors; Plk1 PBD binding of FITC phosphopeptide, fluorescence polarization; note: series mostly up to about 57 µM; nearly all actives have a fitted effect of over 65% in size
JMJD2A Tudor inh: qHTS Assay for Inhibitors of JMJD2A-Tudor Domain. AlphaScreen JMJD2A-Tudor / H3K4me3 peptide binding. Potency, µM (titrated, usually from 114 µM), hits mostly inhibitors. hit rate 4.4% among 390,000; note: nearly all actives have a fitted effect of over 50% in size
Numbers stand for hits; n = inactive; u = inconclusive; x = no result given; [ ] = remark or other dose. A selection: hits, their analogues and other compounds. The true share with any hit is near 12%. Calls come from the whole dose curve; as a rule, active = well fitted curve in the direction sought with a large enough effect; inconclusive = small, poorly fitted or top-dose-only effect, or another doubt; inactive = no such curve, though single readings can be large; an effect the other way counts as inactive or inconclusive.

SMILES | Sfp PPTase inh | HP1b binding inh | BAZ2B inh | G9a block | PLK1 PBD block | JMJD2A Tudor inh
CC(=O)c1c(C)nc(-c2ccc3c(c2)OCO3)n1O | n | n | n | 56µM | n | n
O=C(N/N=C1/C[C@@H](O)[C@@H](O)[C@@H]2[C@@H]3C(=O)N(Cc4ccc5c(c4)OCO5)C(=O)[C@H]3CC[C@@H]12)OCc1ccccc1 | n | x | x | x | x | x
Nc1ccc(Sc2ccc([N+](=O)[O-])cc2)cc1 | n | u | 35µM | 56µM | n | u
COC(=O)C1=C(C)N(Cc2ccccc2)C(=NCc2ccc(OC)cc2)N[C@H]1c1cccc(F)c1 | n | n | u | 79µM | n | u
O=C(CC1SC(N2CCOCC2)=NC1=O)Nc1ccc(Cl)cc1 (centres undefined) | x | n | n | 50µM | n | n
Cc1ccn2cc(CC(=O)O)nc2c1 | 56.2µM | 70.8µM | 56.2µM | 20µM | n | 39.8µM
O=[N+]([O-])c1cccc(Nc2nc(Cl)nc(Cl)n2)c1 | n | n | 89.1µM | u | n | n
CC(=O)c1ccc(NC(=O)Cn2c3ncccc3c(=O)n2-c2ccc(C)cc2)cc1 | x | n | n | n | x | n
O=C1CCCC/C1=C\Nc1ccc(O)cc1 | 22.4µM | n | n | 0.891µM | n | n
CCN(CC)c1ccc(/C=N/N2CCOCC2)c(O)c1 | n | n | n | u | n | n
Cc1ccc2[nH]c3c(c2c1)CN(C(=O)CN1CC(C)OC(C)C1)CC3 (centres undefined) | n | n | n | u | n | n[11.4 µM]
CN(C)CCCN(C(=O)c1ccco1)c1nc2cc3c(cc2s1)OCO3 | n | n | n | n | n | n
Cn1c(=O)c(=O)n(C)c2cc(S(=O)(=O)CCC(=O)N3CCOCC3)ccc21 | n | n | n | n | 27µM | u
COC(=O)CNC(=O)/C=C/c1cc(Br)ccc1OC | n | n | n | n | n | n
Cc1ccc(NC(=O)C2CCN(S(=O)(=O)c3cnc[nH]3)CC2)cc1C | n | n | n | n | n | n
Cc1cccc(C(=O)Oc2ccc(/C=N/O)cc2)c1 | n | n | n | 10µM | n | n
COC(=O)c1ccc(N2NC(=O)/C(=C/c3cc(OC)c(OC)c(OC)c3)C2=O)cc1 | u | n | n | n[2.33 µM] | 8.4µM | n
Cc1ccccc1CN1CCNC(=O)C1CC(=O)O (centres undefined) | n | n | n | 14µM | n | n
COc1ccc(Cl)cc1NC(=O)CN(C1CCCCC1)S(C)(=O)=O | n | n | n | n[12.7 µM] | 30µM | u
COC(=O)c1sccc1S(=O)(=O)N(CC(=O)Nc1cc(C)ccc1C)c1ccc(C)c(C)c1 | x | n | n | n | x | n
CCCn1c2ccc(F)cc2c2nnc(NN)nc21 | n | n | n | 50µM | n | n
Nc1c(C(=O)NCC2CCCO2)sc(=S)n1-c1ccccc1 (centres undefined) | u | n | n | u | 18.9µM | n
COc1ccc(-c2cc(=O)oc3c4c(ccc23)OCN(Cc2ccccc2)C4)cc1 | x | n | n | n | x | n
COc1ccc(CCNc2ncnc3c2oc2ccccc23)cc1OC | u | n | u | n | n | u
CCC(C)NC(=O)c1ccc2c(c1)S(=O)(=O)c1ccccc1C2=O (centres undefined) | n | n | n | 20µM | n | n
CCOC(=O)c1sc(N2C(=O)c3oc4ccc(F)cc4c(=O)c3C2c2cccc(OC)c2)nc1C (centres undefined) | x | n | n | u | x | n
CCOc1ccc(-c2csc(Cn3c(CN4CCN(C)CC4)nc4ccccc4c3=O)n2)cc1 | u | u | u | 22.4µM | 23.8µM | 22.4µM
